Mot1-301 SUMO = SUMOylation pathway inhibition by Mot1-301 growth rescue; S. cerevisiae Mot1-301 growth rescue, ATP luminescence, 38.5C; percent above DMSO median, 100 means doubled; growth rescue, % at 18.8 µM; actives 1% (n = 320,000); AID 2716;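 active = every valid replicate shows activation above 250% relative to neutral control wells; inactive = the rest, any valid replicate at or below 250%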;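 also: OY570 slx delta 5 strain wells were the positive control but not used for scaling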
Cardio protect = modulators protecting cardiomyocytes from myocardial damage. H9c2 cardiomyocytes, H2O2 injury protection, ATPLite, 2 h. protection from H2O2 cell death, % at 20 µM. actives 0.63% (n = 360,000). AID 588492;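 active = compounds giving at least 50% protection of heart cells from peroxide-induced death in the single-dose screen, raw or plate-pattern-corrected value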;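 also: 0% = DMSO wells with peroxide and 100% = DMSO wells without peroxide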
FAS-TE inh = FAS thioesterase (human) inhibition; P49327; recombinant FAS-TE, OMFH fluorogenic substrate, fluorescence endpoint; inhibition, % at 15 µM; actives 0.67% (n = 360,000); AID 602261;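 active = compounds whose normalised, plate-corrected inhibition of enzyme fluorescence in the single-dose primary screen is 50% or more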;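 also: 0% = DMSO with enzyme and 100% = substrate without enzyme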
MPTP block = permeability transition pore inhibition; isolated mouse mitochondria, Ca2+ swelling absorbance, 30 min; inhibition, % at 10 µM; actives 1.4% (n = 360,000); AID 602449;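 active = inhibition of 50% or more, scaled per plate between neutral and stimulator controls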;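 also: 0% = DMSO wells given calcium and 100% = 1 mM EGTA wells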
Yeast superoxide = lowers age-related superoxide in aged yeast cells. S. cerevisiae aged cells, superoxide DHE fluorescence; active compounds read low. superoxide response (% of plate mean), % at 10 µM. actives 0.18% (n = 330,000). AID 2690;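 active = superoxide response under a set limit, about three screen SD below normal, cut at about 65% in these data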;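 also: yeast aged for seven days with compound at 30 °C before DHE staining; 100% = average MFI of all compound-treated wells on the plate with controls excluded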
aDG glyco act = increases alpha dystroglycan glycosylation; activation, % at 10 µM; AID 624168; Pro5-aDG cells, alpha-DG glycosylation AlphaScreen (IIH6); 0% Pro5, 100% B10-LARGE cell signal; actives 0.22% (n = 360,000);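 active = activation of at least 8% versus controls, or a plate z-score of at least 8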;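 also: Pro5 are CHO cells carrying HIG-tagged alpha-DG that lacks glycosylation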
* marks the source's active call; other numbers are inactive results; / = no result given; + = active, no number. This is a sample that favours compounds with a hit; in the whole collection about 3.8% have one here.

SMILES	Mot1-301 SUMO	Cardio protect	FAS-TE inh	MPTP block	Yeast superoxide	aDG glyco act
O=C(COc1ccc([N+](=O)[O-])cc1)Nc1ccc2c(c1)nc1n2CCOC1	-5	-1	4	-2	91	0
CSc1nc(N(C)C)nc(N(C#N)CCOC(C)=O)n1	656*	1	-11	-27	97	0
CC(C)C1Cc2ccccc2-c2[nH]c(=S)[nH]c(=O)c21 (configuration not stated)	-3	0	-3	3	105	0
C=C[C@@]1(C)CC(=O)[C@]2(O)[C@@]3(C)[C@@H](O)CCC(C)(C)[C@@H]3[C@H](O)[C@H](OC(C)=O)[C@@]2(C)O1	-6	71*	-2	0	86	0
O=C(O)c1ccc(NNC(=S)Nc2cc(C(F)(F)F)ccc2Cl)cc1	-8	4	-6	1	113	0
COc1cccc(N2CCN(C(=O)/C=C/c3ccco3)CC2)c1	-28	-1	-2	0	82	-1
COc1ccc(NS(=O)(=O)c2ccc3ccccc3c2)c2ncccc12	-9	59*	27	-2	127	0
CCOc1ccc(NC(=O)CN(C)C(=O)c2cn3ccccc3n2)cc1OCC	-3	-6	-7	0	79	0
CCN(CC)Cc1cc(O)c(CN(CC)CC)cc1O	/	55*	-9	1	/	0
COc1ccc(-c2nnc(NC(=O)c3ccc(S(=O)(=O)N4CCCc5ccccc54)cc3)o2)cc1	4	63*	16	-23	102	4
Cc1ccc(N2CC(C(=O)NCc3n[nH]c(=O)c4ccccc34)CC2=O)cc1C (configuration not stated)	-5	72*	-7	2	100	0
COc1ccc2c(c1)[C@@H]1[C@H](CO2)[C@H](c2ccccc2)[C@]2(C)C(=O)NCC(=O)N12	-7	-3	-11	-1	98	0
CC(C)CCn1c(O)c(N=NC(=O)c2ccco2)c2ccccc21	553*	2	8	0	104	0
COc1ccc(N2CCN(C(=O)c3cc(=O)c4cc(C)ccc4o3)CC2)cc1	-27	-3	2	-1	133	0
CC(=O)c1c(C)[nH]c(C(=O)OCC(=O)Nc2cccc(S(=O)(=O)N(C)C)c2)c1C	-19	-6	-2	-1	98	0
COc1cccc(C(=O)NC(=S)Nc2ccc(N3CCCC3)cc2)c1	3	-3	12	0	90	0
O=C(NCCN1CCOCC1)c1cnn2c(-c3ccccc3)cc(-c3ccccc3)nc12	33	79*	3	-1	109	0
O=C(NCc1ccccc1OC(F)(F)F)C1CCC(=O)N(C2CC2)C1 (configuration not stated)	4	-1	-8	0	83	0
CC(C)(C)NNC(=S)Nc1cccc(F)c1	-3	-3	-3	0	93	0
COC(=O)C(NNc1ccccc1)(NC(=O)c1ccc(F)cc1)C(F)(F)F (configuration not stated)	-2	-6	3	2	96	0
Cc1cc(C(=O)Nc2ccc(F)c(Cl)c2)on1	8	0	-2	0	82	0
Cc1c(C#N)c(N)nc2c3c(sc12)NC(=O)CC3c1ccccc1 (configuration not stated)	0	50*	-2	0	128	0
Cc1sc2nc(SCC(=O)NCc3ccco3)[nH]c(=O)c2c1C	130	60*	-3	1	105	0
CCOc1ccc2nc(N3CCCC(C(=O)NCCCN4CC(C)CC(C)C4)C3)sc2c1 (configuration not stated)	20	-4	-8	8	89	5
NS(=O)(=O)c1ccc(CCNc2ccn3nc(-c4ccc(OCCN5CCOCC5)cc4)cc3n2)cc1	/	66*	-5	1	/	0
N#C/C(=N\Nc1ccccc1)C(N)=S	0	-11	-3	6	100	0
NC(=O)c1nsc(C(=O)N(c2ccccc2F)C(C(=O)NCc2ccc(F)cc2)c2ccc(O)cc2)c1N (configuration not stated)	-12	52*	23	1	85	0
COc1ccc(/C=C/C(=O)c2ccccc2O)cc1CN1CCOCC1	515	84*	8	1	108	0
Clc1ccc(NCc2ccsc2)cc1	408*	/	/	/	100	/
CN1C(C(=O)NCc2cccc(C(F)(F)F)c2)CC2Cn3c(nc4cc(Cl)c(Cl)cc43)C21 (configuration not stated)	277*	-8	48	0	101	0
